Screening data as filed in PubChem.
EBV gp42 inh: inhibitors of Epstein-Barr virus glycoprotein 42; Q1HVG2; Fluorescence polarization binding assay, mP read-out; inhibition, % (tested at 21.74 µM); 220,000 tested, 0.42% active; in the data active = inhibition above about 50%
MEX-5 binding: C. elegans MEX-5 TCR-2 RNA binding activity | activity score (negative = inhibition of binding), % at 10 µM | Q9XUB2 | AID 1832 | 300,000 tested, 0.38% active | MEX-5/FITC-TCR2 RNA binding, fluorescence polarization; active compounds read low;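 active = inhibition past about -25% in most replicates, and total fluorescence under double the plate's negative control median, limit read from the data; inconclusive = replicates evenly split on the limit, or fluorescence at least double controls; inactive = too little inhibition in most replicates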
Target sequence (Q9XUB2 whole entry, looked up): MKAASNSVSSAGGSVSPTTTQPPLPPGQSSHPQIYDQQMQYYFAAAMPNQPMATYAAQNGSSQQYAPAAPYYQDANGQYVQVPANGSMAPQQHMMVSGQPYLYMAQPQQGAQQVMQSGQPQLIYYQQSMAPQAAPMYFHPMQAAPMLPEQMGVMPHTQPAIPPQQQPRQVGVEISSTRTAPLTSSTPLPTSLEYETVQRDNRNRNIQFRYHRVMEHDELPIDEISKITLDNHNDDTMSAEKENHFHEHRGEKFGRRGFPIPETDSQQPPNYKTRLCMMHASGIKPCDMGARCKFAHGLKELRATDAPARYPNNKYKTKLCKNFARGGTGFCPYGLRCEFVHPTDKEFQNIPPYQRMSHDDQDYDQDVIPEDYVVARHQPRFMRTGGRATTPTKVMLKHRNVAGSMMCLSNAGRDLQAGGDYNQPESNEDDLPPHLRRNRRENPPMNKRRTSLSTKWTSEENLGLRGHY
MCL1 BIM primary: disrupts human MCL1 binding to BIM-BH3 peptide; Q07820; GST-MCL1 / FITC-Bim-BH3 fluorescence polarization; inhibition, % at 10.9 µM; 320,000 tested, 0.68% active; AID 2057;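 active = inhibition above the mean inhibition of all tested compounds plus 3 SD, set per campaign, cut at about 40% in these data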;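 also: higher means more loss of mP so more displacement of Bim peptide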
BCLXL inh: Bcl-xL (human) inhibition | AID 2129 | 320,000 tested, 0.7% active | GST-Bcl-xL / FITC-Bim BH3 peptide fluorescence polarization | inhibition, % at 10.9 µM;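 active = inhibition above the mean of all tested compounds plus 3 SD, cutoff set per campaign, cut at about 30% in these data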;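 also: inhibitors lower millipolarization by displacing the labeled peptide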
Target sequence (Q07817 whole entry, looked up): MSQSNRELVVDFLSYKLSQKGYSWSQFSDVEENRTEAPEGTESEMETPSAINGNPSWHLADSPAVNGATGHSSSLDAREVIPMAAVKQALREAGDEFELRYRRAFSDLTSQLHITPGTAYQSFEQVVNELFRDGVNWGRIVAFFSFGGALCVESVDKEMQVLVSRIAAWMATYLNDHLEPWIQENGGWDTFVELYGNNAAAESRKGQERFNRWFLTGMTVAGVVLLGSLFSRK
eLon inh: inhibits E. coli Lon protease; P0A9M0; purified E. coli Lon protease, fluorescence polarization; inhibition, % at 7.94 µM; 360,000 tested, 0.42% active; AID 602123; in the data active = inhibition above about 13%, passing the limit was not always enough
GLD-1 TGE inh: GLD-1-TGE RNA interaction inhibition (C. elegans); Q17339; purified GLD-1 + fluorescein TGE RNA, fluorescence polarization; inhibition, % at 5.96 µM; 320,000 tested, 0.44% active; AID 2280;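 active = percent inhibition above a per-plate cutoff, the plate mean of test compounds plus 3 SD, cut at about 30% in these data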
BCLXL inh confirm: Bcl-xL (human) inhibition, MCL1 counter-screen confirmation. inhibition, % at 10.9 µM. GST-Bcl-xL / FITC-Bim BH3 peptide FP binding. shares compounds with MCL1 BIM primary. 1,700 tested, 54% active;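 active = inhibition above a cutoff equal to the mean inhibition of all tested compounds plus 3 SD, cut at about 30% in these data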
MCL1 BIM confirm: confirmation of human MCL1 and BIM-BH3 interaction inhibitors. shares compounds with MCL1 BIM primary. GST-MCL1 / FITC-Bim-BH3 fluorescence polarization. inhibition, % at 10.9 µM. 1,700 tested, 61% active. AID 2168;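 active = inhibition above the average of all tested compounds plus 3 SD, cut at about 40% in these data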
Of the large screens only hits and unclear results are named; the others gave an inactive call (follow-up assays come after a bar, where shown). Most compounds without a hit are left out; they make up all but 1.5% or so of the library.

CCCCCCn1c(=O)[nH]c2nc3cc(N)ccc3nc2c1=O	EBV gp42 inh 148, MEX-5 binding -49, MCL1 BIM primary active, BCLXL inh 187, GLD-1 TGE inh 187 (no result: eLon inh) | BCLXL inh confirm 171 | MCL1 BIM confirm 198
Cc1ccc(C2Nc3cccc4cccc(c34)N2)s1	MCL1 BIM primary 61, BCLXL inh 51 | BCLXL inh confirm inactive | MCL1 BIM confirm inactive
O=C(Nc1nnc(-c2cccs2)o1)c1cc(-c2ccccc2)nc2ccccc12	none
Cc1cc2ccccc2n1CCNC(=O)C(C)C	MCL1 BIM primary 84, BCLXL inh 76, GLD-1 TGE inh 96 | BCLXL inh confirm inactive | MCL1 BIM confirm inactive
Fc1ccc(C2Nc3cccc4cccc(c34)N2)cc1	MCL1 BIM primary 41 (no result: EBV gp42 inh) | BCLXL inh confirm inactive | MCL1 BIM confirm inactive
COc1cccc(OCCCn2cc(/C=C3/C(=N)N4C=C(C)SC4=NC3=O)c3ccccc32)c1	MEX-5 binding -29, MCL1 BIM primary 66, BCLXL inh 59 | BCLXL inh confirm inactive | MCL1 BIM confirm inactive
O=C(CNC(=O)c1ccccc1Br)N/N=C\c1cc([N+](=O)[O-])cc(Br)c1O	MCL1 BIM primary 42 (no result: EBV gp42 inh) | BCLXL inh confirm inactive | MCL1 BIM confirm inactive
Nc1nnc(CC(=O)N/N=C/c2cccc([N+](=O)[O-])c2)s1	none
CCOC(=O)C1CCN(C(=O)Nc2ccc3nc(-c4ccco4)c(-c4ccco4)nc3c2)CC1	MCL1 BIM primary 143, BCLXL inh 101, GLD-1 TGE inh 56 | BCLXL inh confirm 68 | MCL1 BIM confirm 100
CC(=O)Nc1cccc(C2=CC(c3ccco3)n3ncnc3N2)c1 (stereo not given)	EBV gp42 inh 130, MEX-5 binding -87, MCL1 BIM primary 123, BCLXL inh 116, GLD-1 TGE inh 69 (no result: eLon inh) | BCLXL inh confirm 141 | MCL1 BIM confirm 177
O=C(CSc1nnc(-c2ccccc2)o1)N1CCCC1	none (no result: EBV gp42 inh)
COc1ccc(Br)cc1/C=c1\sc2nc(-c3ccco3)nn2c1=O	MCL1 BIM primary 80, BCLXL inh 40 (no result: EBV gp42 inh) | BCLXL inh confirm inactive | MCL1 BIM confirm 50
COCCN(C(=O)c1cccc(OC)c1)c1nnc(-c2ccncc2)s1	none
C=CCSc1nnc(NC(=O)CCN2C(=O)C3CC=CCC3C2=O)s1 (stereo not given)	MCL1 BIM primary active, BCLXL inh 85, GLD-1 TGE inh 77 (no result: EBV gp42 inh, MEX-5 binding) | BCLXL inh confirm inactive | MCL1 BIM confirm inactive
CCO[C@H]1OC(C(=O)N2CCCCCCC2)=C[C@@H](c2csc3ccccc23)[C@@H]1CCCO	none
Cc1cc(O)c(C(C)C)cc1N=Cc1ccccc1[N+](=O)[O-]	none (no result: EBV gp42 inh, MEX-5 binding, MCL1 BIM primary, BCLXL inh, GLD-1 TGE inh)
CCCCN(C(=O)c1cccc(-n2cccc2)c1)c1c(N)n(CCC)c(=O)[nH]c1=O	MCL1 BIM primary 55 (no result: EBV gp42 inh) | BCLXL inh confirm inactive | MCL1 BIM confirm 51
O=C(NCCCO)c1ccc2[nH]c3ccccc3c2c1	none
Nc1nnc(CC(=O)N/N=C/c2cc([N+](=O)[O-])cc(Br)c2O)s1	MEX-5 binding inconclusive, MCL1 BIM primary 44 | BCLXL inh confirm inactive | MCL1 BIM confirm 43
COc1cccc(=O)c2c(C)n(CC(=O)c3ccccc3)c(C)c12	MCL1 BIM primary 47 | BCLXL inh confirm inactive | MCL1 BIM confirm inactive
O=C(C[C@@H]1C/C=C/CC[C@@H](Cc2ccc(F)cc2)C(=O)OC[C@H](Cc2ccccc2)NC1=O)N[C@H](CO)Cc1ccccc1	none (no result: EBV gp42 inh, MEX-5 binding, MCL1 BIM primary, BCLXL inh)
CCN(CC)S(=O)(=O)c1ccc2c(c1)nc(CCC(=O)Nc1ccc3c(c1)OCO3)n2CC	none
CC(CCC(=O)NN)C1CCC2C3CCC4CC(O)CCC4(C)C3CCC12C (stereo not given)	none (no result: EBV gp42 inh, MEX-5 binding, MCL1 BIM primary, BCLXL inh, GLD-1 TGE inh)
COC(=O)c1cc(O)cc(OC)c1Oc1cc(C)cc(O)c1C(=O)O	MCL1 BIM primary 73 (no result: MEX-5 binding) | BCLXL inh confirm inactive | MCL1 BIM confirm 76
Cc1ccc(/C=c2\sc3nc(-c4ccco4)nn3c2=O)o1	MCL1 BIM primary 58 | BCLXL inh confirm 45 | MCL1 BIM confirm 72
Cc1ccc(/C=c2\sc3nc(-c4ccccc4Br)nn3c2=O)o1	none
C=CCNc1nc(-c2cc3ccccc3o2)cs1	none
CCc1cc(Br)ccc1NC(=S)NCCc1ccccc1	none (no result: EBV gp42 inh, MEX-5 binding, MCL1 BIM primary, BCLXL inh, GLD-1 TGE inh)
Cc1csc(SCC(=O)Nc2nnc(C)s2)n1	none (no result: EBV gp42 inh)
O=C(CN1CCN(S(=O)(=O)c2ccc(F)cc2)CC1)Nc1ccc(F)cc1F	MCL1 BIM primary 174 (no result: EBV gp42 inh) | BCLXL inh confirm inactive | MCL1 BIM confirm inactive
Nc1ccc2c(c1)C(=O)c1cc([N+](=O)[O-])ccc1-2	none (no result: EBV gp42 inh, MEX-5 binding, MCL1 BIM primary, BCLXL inh, GLD-1 TGE inh)
Cc1ccc2[nH]c(=O)c3cc(C(=O)NC(C)C)sc3c2c1	MCL1 BIM primary 167, BCLXL inh 138, GLD-1 TGE inh 155 (no result: EBV gp42 inh) | BCLXL inh confirm inactive | MCL1 BIM confirm inactive
O=C(COC(=O)c1ccc2ncsc2c1)Nc1cc([N+](=O)[O-])ccc1Cl	MCL1 BIM primary 42 (no result: EBV gp42 inh, MEX-5 binding) | BCLXL inh confirm inactive | MCL1 BIM confirm inactive
CN1CCc2c(sc(NC(=O)CS(=O)(=O)c3ccccc3)c2C(N)=O)C1	none (no result: EBV gp42 inh)
Nc1nc(SCC(=O)O)[nH]c(=O)c1NC(=O)c1ccco1	MCL1 BIM primary 55, BCLXL inh 41 (no result: EBV gp42 inh) | BCLXL inh confirm inactive | MCL1 BIM confirm inactive
c1ccc(CN(Cc2ccccc2)c2nn[nH]n2)cc1	MCL1 BIM primary 46 | BCLXL inh confirm inactive | MCL1 BIM confirm inactive
Fc1ccc(C(c2nnnn2CCc2ccccc2)N2CCCc3ccccc32)cc1 (stereo not given)	none
CC(/C=N/n1c(-c2ccccn2)n[nH]c1=S)=C\c1ccccc1	none
Cc1ccc(N=Cc2cc(Cc3ccccc3Cl)cc([N+](=O)[O-])c2O)c(O)c1	MCL1 BIM primary 47, BCLXL inh 44 | BCLXL inh confirm inactive | MCL1 BIM confirm 47
N#CC1(C#N)C(c2ccccc2)OC23CCCCCC2C1(C#N)C(=N)O3 (stereo not given)	MCL1 BIM primary 48, BCLXL inh 36 | BCLXL inh confirm 78 | MCL1 BIM confirm 101
O=C(Nc1ccccn1)NC(C(F)(F)F)C(F)(F)F	none
COc1ccccc1/C=c1\sc2nc(-c3ccccc3OC)nn2c1=O	none (no result: MEX-5 binding)
COc1cccc(-c2cc(C(=O)N3CCN(Cc4ccc5c(c4)OCO5)CC3)on2)c1	none (no result: EBV gp42 inh)
CCCCCCCCOc1ccc(C2OC34CCCCC3C(C#N)(C#N)C2(C#N)C(=N)O4)cc1 (stereo not given)	MEX-5 binding -87, MCL1 BIM primary 180, BCLXL inh 157, eLon inh 27, GLD-1 TGE inh 107 | BCLXL inh confirm 107 | MCL1 BIM confirm 124
O=C(O)CN1C(=O)/C(=C\C(Br)=C\c2ccccc2)SC1=S	MCL1 BIM primary 43 (no result: EBV gp42 inh) | BCLXL inh confirm 33 | MCL1 BIM confirm 47
CCN1C(=O)/C(=C2/C=Cc3cc(C)ccc3N2CC)N(C)C1=S	none
